In PubChem BioAssay:
Calls of active or inactive are those of the source.

How the values were obtained:
[1] = test system: PRMT1 (protein arginine N-methyltransferase 1); assay: small molecules binding arginine methyltransferase PRMT1 – biochemical, small-molecule microarray, 635 nm fluorescence, primary screen (AID 1088); settings: higher = more signal;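 also: binding of Prmt1 protein to compounds spotted on small-molecule microarray slides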
[2] = growth effects on S. cerevisiae YJM789 – YJM789 clinical isolate, OD600, 24 h, basal, primary screen (AID 1089); settings: higher = more signal, called active from +8 up or from −8 down;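 also: growth of clinical yeast isolate S. cerevisiae YJM 789 seeded 1000 cells per well; test concentration not given here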
[3] = S. pombe growth modifiers, basal conditions – strain 972, OD600, 24 h, no modulator, primary screen (AID 1090);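 also: basal condition with compound alone and no growth modifier present; test concentration not given here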; settings: S. pombe 972 growth, higher = more signal, called active from +8 up or from −8 down
[4] = budding yeast growth modifiers under rapamycin – strain BY4716, OD600, 96 h, primary screen (AID 1091); also: test concentration not given here; settings: S. cerevisiae BY4716 + rapamycin, higher = more signal, called active from +8 up or from −8 down
[5] = target: Torsin-1A-interacting protein 2 (Homo sapiens) (UniProt Q8NFQ8); assay: small molecules binding lysate-expressed LULL1 – cell lysate, human LULL1 lysate, 635/667 nm fluorescence, primary screen (AID 1092); settings: small-molecule microarray, hLULL1 lysate binding, 635 nm fluorescence; higher = more signal;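 also: probe is lysate of COS7 cells overexpressing human LULL1; score merges per-feature 667 nm fluorescence with signal-to-noise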
[6] = optical density change of DRC41 E. coli – strain DRC41, OD650, 24 h, E. coli filamentation project, primary screen (AID 1093);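 also: MC1000 strain lacking acrAB efflux and sulA so SOS filamentation is blocked; test concentration not given here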; settings: E. coli DRC41 growth, higher = more signal, called active from +8 up or from −8 down
[7] = probe aLefty2 binding to arrayed compounds – biochemical, biotinylated probe, 635/667 nm fluorescence, primary screen (AID 1094); settings: small-molecule microarray, higher = more signal;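 also: score merges spot fluorescence near 667 nm with spot signal-to-noise ratio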
[8] = test system: Noggin (protein binding on small-molecule microarray); assay: small molecules binding Noggin protein – biochemical, 635/667 nm fluorescence, primary screen (AID 1095); settings: 635 nm fluorescence, higher = more signal;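 also: score merges 667 nm feature fluorescence with signal to noise over triplicate slides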
[9] = target: Neurogenic locus notch homolog protein 3 (Homo sapiens) (UniProt Q9UM47); assay: small molecules binding NOTCH3 protein – biochemical, 635/667 nm fluorescence, primary screen (AID 1096); settings: small-molecule microarray, 635 nm fluorescence, higher = more signal
[10] = probe aEGFR binding to arrayed compounds – biochemical, biotinylated probe, 635/667 nm fluorescence, primary screen (AID 1097); settings: small-molecule microarray, higher = more signal;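 also: probe is a biotinylated anti-EGFR antibody binding compounds printed on slides; score combines fluorescence near 667 nm and signal to noise of each spot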
[11] = test system: Plasmodium falciparum Sir2 (PF13_0152, Sir2A); assay: Plasmodium falciparum Sir2A binding compounds – biochemical, small-molecule microarray, 635 nm fluorescence, primary screen (AID 1098); settings: fluorescence 635 nm, higher = more signal;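 also: score merges spot fluorescence intensity with its signal-to-noise ratio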
[12] = probe aDKK1 binding to arrayed compounds – biochemical, biotinylated probe, 635/667 nm fluorescence, primary screen (AID 1099); settings: small-molecule microarray, higher = more signal;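 also: score merges 667nm spot fluorescence with signal to noise across triplicate slides; reference of the scale not given here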
[13] = probe aCHRDL2 binding to arrayed compounds – biochemical, biotinylated probe, 635/667 nm fluorescence, primary screen (AID 1100); settings: small-molecule microarray, higher = more signal
[14] = change in splice reporter luminescence, either direction, cell-based, HEK293, spliceosome inhibition project, primary screen (AID 1101); settings: HEK293 splicing luciferase reporter, 24 h, higher = more signal, called active from +8 up or from −8 down;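 also: HEK293 cells carrying a splicing-competent luciferase reporter gene; test concentration not given here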
[15] = target: Fibroblast growth factor 10 (Homo sapiens) (UniProt O15520); assay: compounds binding fibroblast growth factor 10 – biochemical, small-molecule microarray, 635 nm fluorescence, primary screen (AID 1102); settings: FGF10 binding, fluorescence 635 nm, higher = more signal
[16] = test system: glycogen synthase kinase-3 (GSK3A per assay name; protocol says GSK3B); assay: compounds binding glycogen synthase kinase-3 – biochemical, small-molecule microarray, 635 nm fluorescence, GSK3A, primary screen (AID 1103); settings: fluorescence 635 nm, higher = more signal; also: the record names both GSK3A and GSK3B
[17] = target: Epidermal growth factor receptor (Homo sapiens) (UniProt P00533); assay: compounds binding epidermal growth factor receptor – biochemical, small-molecule microarray, 635 nm fluorescence, primary screen (AID 1104); settings: EGFR binding, higher = more signal;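 also: score merges 667 nm emission intensity with spot signal to noise over triplicate slides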
[18] = target: Follistatin-related protein 3 (Homo sapiens) (UniProt O95633); assay: compounds binding follistatin-related protein 3 – biochemical, small-molecule microarray, 635 nm fluorescence, primary screen (AID 1105); settings: FSTL3 binding, higher = more signal;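 also: score merges emission near 667 nm and signal to noise per printed spot across three slides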
[19] = target: Dickkopf-related protein 1 (Homo sapiens) (UniProt O94907); assay: small molecules binding DKK1 protein – biochemical, small-molecule microarray, 635 nm fluorescence scan, primary screen (AID 1106); settings: higher = more signal;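 also: score merges emission near 667 nm with signal to noise over three replicate slides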
[20] = test system: Inhibin beta A chain (activin A); assay: small molecules binding activin A – biochemical, small-molecule microarray, 635 nm fluorescence scan, primary screen (AID 1107); settings: INHBA, higher = more signal;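 also: mouse activin A protein probed at 4.33 µg/mL on printed slides; score merges bound-protein fluorescence near 667 nm with spot signal-to-noise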

Sequence of Follistatin-related protein 3 (Homo sapiens) (O95633 whole entry, looked up): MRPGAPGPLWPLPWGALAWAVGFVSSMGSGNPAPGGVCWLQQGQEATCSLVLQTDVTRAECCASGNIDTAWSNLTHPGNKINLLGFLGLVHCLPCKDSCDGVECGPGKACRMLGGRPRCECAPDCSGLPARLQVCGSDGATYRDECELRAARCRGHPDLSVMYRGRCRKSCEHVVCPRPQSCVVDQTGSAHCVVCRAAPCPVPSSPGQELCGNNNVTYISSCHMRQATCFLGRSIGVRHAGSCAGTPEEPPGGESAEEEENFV
Sequence of Epidermal growth factor receptor (Homo sapiens) (P00533 whole entry, looked up): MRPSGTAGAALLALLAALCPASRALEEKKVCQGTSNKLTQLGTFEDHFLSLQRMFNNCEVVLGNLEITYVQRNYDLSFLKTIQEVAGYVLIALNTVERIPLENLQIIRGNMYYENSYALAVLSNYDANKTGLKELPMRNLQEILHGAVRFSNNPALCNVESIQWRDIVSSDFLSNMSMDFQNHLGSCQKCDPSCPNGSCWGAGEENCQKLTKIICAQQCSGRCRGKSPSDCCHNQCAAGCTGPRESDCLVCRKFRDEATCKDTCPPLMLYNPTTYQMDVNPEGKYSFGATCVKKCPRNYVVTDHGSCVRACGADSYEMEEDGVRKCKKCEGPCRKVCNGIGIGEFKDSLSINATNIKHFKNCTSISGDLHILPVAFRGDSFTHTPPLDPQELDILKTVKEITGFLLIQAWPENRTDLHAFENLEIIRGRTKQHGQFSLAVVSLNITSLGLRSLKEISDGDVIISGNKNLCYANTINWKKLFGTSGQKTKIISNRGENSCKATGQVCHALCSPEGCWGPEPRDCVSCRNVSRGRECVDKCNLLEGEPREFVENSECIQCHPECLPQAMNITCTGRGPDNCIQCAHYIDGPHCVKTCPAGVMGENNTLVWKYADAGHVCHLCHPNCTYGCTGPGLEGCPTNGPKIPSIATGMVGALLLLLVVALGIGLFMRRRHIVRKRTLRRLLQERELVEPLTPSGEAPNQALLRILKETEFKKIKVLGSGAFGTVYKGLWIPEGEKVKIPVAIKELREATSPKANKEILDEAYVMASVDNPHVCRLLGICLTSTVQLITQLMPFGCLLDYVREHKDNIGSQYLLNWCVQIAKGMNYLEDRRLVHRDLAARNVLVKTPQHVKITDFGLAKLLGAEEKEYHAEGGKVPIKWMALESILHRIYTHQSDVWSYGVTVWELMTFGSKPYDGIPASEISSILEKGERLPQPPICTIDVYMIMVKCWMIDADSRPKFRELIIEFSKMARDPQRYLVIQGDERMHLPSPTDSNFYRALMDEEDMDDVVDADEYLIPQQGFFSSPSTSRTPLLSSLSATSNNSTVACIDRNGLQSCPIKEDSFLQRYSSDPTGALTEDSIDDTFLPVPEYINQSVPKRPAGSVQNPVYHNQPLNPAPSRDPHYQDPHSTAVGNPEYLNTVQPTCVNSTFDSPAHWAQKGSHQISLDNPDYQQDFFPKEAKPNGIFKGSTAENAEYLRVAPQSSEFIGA
Sequence of Fibroblast growth factor 10 (Homo sapiens) (O15520 whole entry, looked up): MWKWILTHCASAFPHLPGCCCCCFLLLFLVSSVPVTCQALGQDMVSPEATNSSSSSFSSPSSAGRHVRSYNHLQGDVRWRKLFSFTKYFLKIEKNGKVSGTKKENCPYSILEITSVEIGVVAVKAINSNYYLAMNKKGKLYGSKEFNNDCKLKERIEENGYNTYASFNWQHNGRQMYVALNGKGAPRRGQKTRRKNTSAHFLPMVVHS
Sequence of Dickkopf-related protein 1 (Homo sapiens) (O94907 whole entry, looked up): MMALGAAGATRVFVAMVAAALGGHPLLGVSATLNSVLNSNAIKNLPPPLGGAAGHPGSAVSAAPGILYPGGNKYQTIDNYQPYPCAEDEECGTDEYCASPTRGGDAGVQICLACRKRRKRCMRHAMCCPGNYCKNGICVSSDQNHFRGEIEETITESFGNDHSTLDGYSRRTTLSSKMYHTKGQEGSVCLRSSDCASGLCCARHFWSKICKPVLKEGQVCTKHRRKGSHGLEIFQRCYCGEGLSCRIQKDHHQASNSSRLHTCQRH
Sequence of Torsin-1A-interacting protein 2 (Homo sapiens) (Q8NFQ8 whole entry, looked up): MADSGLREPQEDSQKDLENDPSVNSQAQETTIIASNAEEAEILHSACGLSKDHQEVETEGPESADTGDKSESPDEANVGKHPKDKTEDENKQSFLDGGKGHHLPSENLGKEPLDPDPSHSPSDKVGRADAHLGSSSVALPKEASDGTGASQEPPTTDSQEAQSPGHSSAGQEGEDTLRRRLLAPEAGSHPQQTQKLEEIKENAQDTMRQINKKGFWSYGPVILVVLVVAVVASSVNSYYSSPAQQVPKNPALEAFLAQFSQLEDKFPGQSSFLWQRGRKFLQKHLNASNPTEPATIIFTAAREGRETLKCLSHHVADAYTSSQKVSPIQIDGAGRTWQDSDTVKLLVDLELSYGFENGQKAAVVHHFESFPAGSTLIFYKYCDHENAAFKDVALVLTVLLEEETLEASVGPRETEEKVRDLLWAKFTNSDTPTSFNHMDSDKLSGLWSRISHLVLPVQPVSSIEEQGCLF
Sequence of Neurogenic locus notch homolog protein 3 (Homo sapiens) (Q9UM47 whole entry, looked up): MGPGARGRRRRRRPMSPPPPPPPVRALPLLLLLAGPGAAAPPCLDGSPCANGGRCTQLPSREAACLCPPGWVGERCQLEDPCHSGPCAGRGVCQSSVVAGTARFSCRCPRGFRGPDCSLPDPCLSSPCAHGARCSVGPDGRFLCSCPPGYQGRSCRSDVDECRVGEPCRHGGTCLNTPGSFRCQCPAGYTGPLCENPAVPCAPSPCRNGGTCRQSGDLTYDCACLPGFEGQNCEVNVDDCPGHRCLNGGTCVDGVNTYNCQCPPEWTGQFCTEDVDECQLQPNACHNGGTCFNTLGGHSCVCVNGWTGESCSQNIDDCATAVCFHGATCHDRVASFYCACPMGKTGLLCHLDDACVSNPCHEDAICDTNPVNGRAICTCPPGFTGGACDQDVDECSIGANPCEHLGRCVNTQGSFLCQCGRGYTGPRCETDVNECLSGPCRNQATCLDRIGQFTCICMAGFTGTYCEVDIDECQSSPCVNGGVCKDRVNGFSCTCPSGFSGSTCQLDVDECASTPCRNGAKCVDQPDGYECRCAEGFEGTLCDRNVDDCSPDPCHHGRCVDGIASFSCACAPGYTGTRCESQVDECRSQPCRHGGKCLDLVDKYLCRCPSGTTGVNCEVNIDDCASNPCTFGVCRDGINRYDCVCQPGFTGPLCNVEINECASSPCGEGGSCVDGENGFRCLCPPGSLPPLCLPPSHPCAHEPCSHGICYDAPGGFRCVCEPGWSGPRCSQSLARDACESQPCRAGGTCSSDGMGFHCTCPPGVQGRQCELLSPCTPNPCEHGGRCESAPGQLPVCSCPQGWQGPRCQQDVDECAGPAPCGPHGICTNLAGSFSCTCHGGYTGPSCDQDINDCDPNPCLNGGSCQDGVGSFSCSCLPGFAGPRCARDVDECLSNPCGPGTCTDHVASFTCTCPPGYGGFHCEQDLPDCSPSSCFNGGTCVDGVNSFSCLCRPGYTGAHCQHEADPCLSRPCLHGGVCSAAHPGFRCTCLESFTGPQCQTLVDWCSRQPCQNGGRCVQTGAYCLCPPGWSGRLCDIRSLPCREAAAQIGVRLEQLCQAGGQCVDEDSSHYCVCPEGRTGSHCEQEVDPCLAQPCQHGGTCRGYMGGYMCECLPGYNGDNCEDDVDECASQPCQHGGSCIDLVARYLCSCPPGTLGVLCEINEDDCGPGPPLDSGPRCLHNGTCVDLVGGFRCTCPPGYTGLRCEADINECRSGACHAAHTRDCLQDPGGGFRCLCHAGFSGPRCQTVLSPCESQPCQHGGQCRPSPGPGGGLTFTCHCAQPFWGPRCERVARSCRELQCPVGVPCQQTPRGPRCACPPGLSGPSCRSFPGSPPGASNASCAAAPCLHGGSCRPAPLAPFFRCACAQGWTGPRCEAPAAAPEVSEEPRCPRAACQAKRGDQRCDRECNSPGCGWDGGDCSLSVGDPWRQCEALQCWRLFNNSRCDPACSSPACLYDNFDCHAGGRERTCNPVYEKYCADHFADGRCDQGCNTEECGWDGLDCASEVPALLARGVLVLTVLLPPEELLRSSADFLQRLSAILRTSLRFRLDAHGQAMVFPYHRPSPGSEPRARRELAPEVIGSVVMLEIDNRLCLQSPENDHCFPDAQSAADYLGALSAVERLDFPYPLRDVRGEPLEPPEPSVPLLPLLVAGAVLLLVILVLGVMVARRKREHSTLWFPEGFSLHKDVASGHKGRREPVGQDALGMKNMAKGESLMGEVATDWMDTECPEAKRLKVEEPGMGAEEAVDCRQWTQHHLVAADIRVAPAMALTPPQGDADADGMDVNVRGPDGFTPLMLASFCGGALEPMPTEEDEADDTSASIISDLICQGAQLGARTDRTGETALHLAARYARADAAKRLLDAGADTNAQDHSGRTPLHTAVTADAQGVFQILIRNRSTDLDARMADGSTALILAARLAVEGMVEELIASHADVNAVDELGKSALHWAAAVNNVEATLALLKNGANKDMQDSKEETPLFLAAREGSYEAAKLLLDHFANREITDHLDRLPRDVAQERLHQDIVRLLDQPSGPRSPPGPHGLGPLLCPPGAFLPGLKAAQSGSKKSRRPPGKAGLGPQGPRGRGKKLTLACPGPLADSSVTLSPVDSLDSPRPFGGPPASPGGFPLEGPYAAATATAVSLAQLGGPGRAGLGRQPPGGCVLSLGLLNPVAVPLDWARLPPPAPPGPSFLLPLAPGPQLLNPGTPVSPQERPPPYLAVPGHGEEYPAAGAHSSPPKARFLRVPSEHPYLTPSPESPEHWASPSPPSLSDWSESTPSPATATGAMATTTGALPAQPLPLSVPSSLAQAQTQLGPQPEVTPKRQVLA

SMILES	composite z-score [1]	z-score [2]	z-score [3]	z-score [4]	composite z-score [5]	z-score [6]	composite z-score [7]	composite z-score [8]	composite z-score [9]	composite z-score [10]	composite z-score [11]	composite z-score [12]	composite z-score [13]	z-score [14]	composite z-score [15]	composite z-score [16]	composite z-score [17]	composite z-score [18]	composite z-score [19]	composite z-score [20]
CCOC(=O)[C@H](Cc1ccccc1)NC(=O)CCC1CC(OC(=O)NCCc2ccc(F)cc2)CC2(CCCC(COC(=O)NCc3cccc(C(F)(F)F)c3)O2)O1 (stereo not given in full)	1.45	0.563 (inactive)	0.106 (inactive)	0.029 (inactive)	2.9	0.468 (inactive)	-0.0008	0.832	1.11	0.12	0.863	-0.139	-0.311	-0.891 (inactive)	0.904	1.06	0.818	0.786	0.484	-0.335
O=C1[C@H]2[C@H]3[C@H](O)[C@H](O)CC(=NO[C@@H]4O[C@H](CO)[C@@H](O)[C@H](O)[C@H]4O)[C@@H]3CC[C@H]2C(=O)N1C[C@@H]1CCCO1	1.08	0.57 (inactive)	-0.0413 (inactive)	-0.0603 (inactive)	1.21	0.415 (inactive)	-0.0683	-0.287	0.979	0.0934	0.355	-0.29	-0.565	-1.45 (inactive)	0.784	0.839	0.448	0.738	0.35	-0.808
CCN1C(=O)[C@H]2[C@H]3[C@H](O)[C@H](O)CC(=NO[C@@H]4O[C@H](CO)[C@@H](O)[C@H](O)[C@H]4O)[C@H]3CC[C@H]2C1=O	-0.26	-0.862 (inactive)	-0.238 (inactive)	-0.14 (inactive)	-0.127	0.12 (inactive)	-0.204	0.484	0.65	-0.128	0.0675	-0.219	-0.447	-0.0478 (inactive)	0.456	0.342	0.933	0.619	0.611	0.182
CC(=O)OC[C@H]1O[C@H](CC=NOCC[C@@H]2C=C[C@H](OC(C)=O)[C@@H](COC(C)=O)O2)C=C[C@@H]1OC(C)=O	1.46	-0.996 (inactive)	0.526 (inactive)	-0.0043 (inactive)	0.137	0.712 (inactive)	0.0024	0.772	0.757	0.0707	0.892	0.771	-0.752	0.525 (inactive)	1.08	0.93	0.914	0.716	0.864	0.103
OC[C@H]1O[C@H](C#Cc2ccccc2)C=C[C@@H]1O	0.232	0.643 (inactive)	-1.33 (inactive)	-0.98 (inactive)	0.233	0.897 (inactive)	-0.113	0.498	0.609	-0.124	0.721	-0.301	-0.385	0.072 (inactive)	0.194	0.356	0.506	0.546	0.546	0.408
COC(=O)[C@H](C)NC(=O)CCC1CC(OC(=O)NCc2cccc3ccccc23)CC2(CCCC(COC(=O)NCc3ccccc3)O2)O1 (stereo not given in full)	1.29	-0.68 (inactive)	0.507 (inactive)	-0.936 (inactive)	1.97	-0.351 (inactive)	-0.0638	0.478	1.09	0.12	0.537	-0.132	-0.459	-0.829 (inactive)	0.625	1.04	0.445	0.918	0.667	-0.0949
CCOC(=O)NN=C1C[C@@H](O)[C@@H](O)[C@@H]2[C@@H]3C(=O)N(C[C@@H]4CCCO4)C(=O)[C@@H]3CC[C@H]12	0.611	-1.43 (inactive)	-0.318 (inactive)	-0.0602 (inactive)	0.448	0.416 (inactive)	-0.179	0.481	0.411	-0.0668	0.348	-0.0748	-0.317	0.488 (inactive)	0.515	0.417	0.401	0.264	0.504	0.17
CC(=O)OC[C@H]1O[C@H](CC=NOC[C@@H](O)[C@H]2O[C@@H]3OC(C)(C)O[C@@H]3[C@H]2O)C=C[C@@H]1OC(C)=O	0.739	0.561 (inactive)	1.09 (inactive)	0.541 (inactive)	2.25	0.72 (inactive)	-0.0708	0.441	0.492	-0.0035	0.8	-0.0771	-0.351	-0.136 (inactive)	0.771	0.529	0.317	0.451	0.375	-0.115
C#CCCCON=C1C[C@@H](O)[C@@H](O)[C@@H]2[C@@H]3C(=O)N(CC)C(=O)[C@@H]3CC[C@H]12	1.37	-0.276 (inactive)	-0.26 (inactive)	-0.247 (inactive)	2.11	0.216 (inactive)	-0.25	0.726	0.348	-0.174	0.581	-0.189	-0.267	0.385 (inactive)	0.301	-0.396	0.285	-0.331	0.209	-0.124
CC(CCN1CCCc2nc(C)c(C)cc21)=NOC[C@@H](O)COCc1ccco1	1.53	-1.86 (inactive)	0.544 (inactive)	-0.831 (inactive)	0.0346	0.798 (inactive)	1.27	2.32	1.07	1.15	1.22	1.57	-0.216	0.58 (inactive)	1.56	1.22	1.76	1.6	2.25	1.96
